# Assay results reported in PubChem BioAssay.
# The source made the active and inactive calls.
# Experiments:
# [1] = tested on: Human papillomavirus type 1a protein E7 (residues 44-93); experiment: small molecules binding HPV E7 44-93 – biochemical, small-molecule microarray, residues 44-93, 635 nm fluorescence, primary screen (AID 1108); details: fluorescence 635 nm, higher = more signal;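 further: E7 fragment applied at 1 µg/mL in TBST for 1 h at 4 C; score combines spot fluorescence with its signal to noise ratio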
# [2] = hepatitis C replication reporter changes, two-sided – Huh7 cells, luciferase reporter, HCV replication inhibitor project, primary screen (AID 1109); details: Huh7 HCV replicon luciferase reporter, 48 h; higher = more signal;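 further: huh7 hepatoma cells harbouring a luciferase neomycin HCV replicon reporter; luciferase luminescence as measure of HCV replicon replication; test concentration not given here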
# [3] = target: Left-right determination factor 2 (Homo sapiens) (UniProt O00292); experiment: small molecules binding LEFTY2 protein – biochemical, small-molecule microarray, 635 nm fluorescence scan, primary screen (AID 1110); details: higher = more signal
# Left-right determination factor 2 (Homo sapiens), sequence (O00292 whole entry, looked up): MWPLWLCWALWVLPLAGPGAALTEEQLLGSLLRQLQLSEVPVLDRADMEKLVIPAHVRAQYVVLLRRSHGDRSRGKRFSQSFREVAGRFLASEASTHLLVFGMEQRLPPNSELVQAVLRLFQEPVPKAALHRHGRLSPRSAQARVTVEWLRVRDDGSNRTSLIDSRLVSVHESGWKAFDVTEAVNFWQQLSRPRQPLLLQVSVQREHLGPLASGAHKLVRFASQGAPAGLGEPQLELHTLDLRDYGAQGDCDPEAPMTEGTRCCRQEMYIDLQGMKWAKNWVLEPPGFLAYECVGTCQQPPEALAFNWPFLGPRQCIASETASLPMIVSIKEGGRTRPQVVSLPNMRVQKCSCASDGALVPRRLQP
# [4] = target: Calmodulin-1 (Homo sapiens) (UniProt P0DP23); experiment: small molecules binding calmodulin-1 with EGTA – biochemical, small-molecule microarray, Cy5-labelled CALM1, profiling panel (AID 1111); details: Cy5-CALM1 binding fluorescence, higher = more signal;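 further: labelled calmodulin applied in Tris saline Tween buffer holding calcium plus EGTA and DTT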
# [5] = target: Calmodulin-1 (Homo sapiens) (UniProt P0DP23); experiment: small molecules binding Ca-loaded calmodulin-1 – biochemical, small-molecule microarray, Cy5-labelled CALM1, plus calcium, artefact control for SMM control-protein annotation, profiling panel (AID 1112); details: Cy5-CALM1 binding fluorescence, higher = more signal;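 further: score merges spot fluorescence with signal to noise from triplicate slides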
# [6] = probe aWnt5a binding to arrayed compounds – biochemical, biotinylated probe, 635/667 nm fluorescence, primary screen (AID 1113); details: small-molecule microarray, higher = more signal;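 further: score merges 667 nm fluorescence intensity with signal-to-noise per printed feature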
# [7] = probe aShh binding to arrayed compounds – biochemical, biotinylated probe, 635/667 nm fluorescence, primary screen (AID 1114); details: small-molecule microarray, higher = more signal;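 further: probe is biotin-labelled aShh protein from a stem cell growth factor screen; measures binding of labelled protein to compounds printed on the slide; score merges feature fluorescence at 667 nm with signal-to-noise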
# [8] = probe aNog binding to arrayed compounds – biochemical, biotinylated probe, 635/667 nm fluorescence, primary screen (AID 1115); details: small-molecule microarray, higher = more signal;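 further: probe is biotinylated aNog protein used at 0.15 µg/mL for 1 h at 4 C; z-score combines 667 nm fluorescence of each spot with its signal to noise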
# [9] = target: Torsin-1A-interacting protein 1 (Homo sapiens) (UniProt Q5JTV8); experiment: compound microarray binding of lysate hLAP1 – cell lysate, small-molecule microarray, COS7 lysate, 635/667 nm fluorescence, primary screen (AID 1116); details: 635 nm fluorescence, higher = more signal
# Torsin-1A-interacting protein 1 (Homo sapiens), sequence (Q5JTV8 whole entry, looked up): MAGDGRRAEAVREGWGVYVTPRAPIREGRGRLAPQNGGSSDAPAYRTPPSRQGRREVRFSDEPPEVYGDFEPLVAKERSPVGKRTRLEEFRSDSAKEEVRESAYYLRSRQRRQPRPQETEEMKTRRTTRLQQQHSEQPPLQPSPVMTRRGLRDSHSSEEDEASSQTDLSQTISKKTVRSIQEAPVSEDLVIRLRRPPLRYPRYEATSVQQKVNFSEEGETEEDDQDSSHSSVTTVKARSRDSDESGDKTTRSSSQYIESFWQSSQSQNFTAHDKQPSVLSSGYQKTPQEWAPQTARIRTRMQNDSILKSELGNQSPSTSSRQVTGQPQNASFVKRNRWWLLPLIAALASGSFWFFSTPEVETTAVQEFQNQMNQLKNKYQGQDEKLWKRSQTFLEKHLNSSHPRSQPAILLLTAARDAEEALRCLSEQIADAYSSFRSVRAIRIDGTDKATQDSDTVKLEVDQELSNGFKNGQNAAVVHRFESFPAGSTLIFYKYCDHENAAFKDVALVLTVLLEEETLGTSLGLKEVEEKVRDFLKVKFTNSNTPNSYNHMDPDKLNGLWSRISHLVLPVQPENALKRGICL
# [10] = target: Alpha-bungarotoxin (Bungarus multicinctus) (UniProt P60615); experiment: compounds binding labelled alpha-BTX control protein – biochemical, small-molecule microarray, Alexa647 label, 635/667 nm fluorescence, artefact control for SMM control protein annotation, profiling panel (AID 1117); details: alpha-BTX-A647 binding fluorescence, higher = more signal
# Alpha-bungarotoxin (Bungarus multicinctus), sequence (P60615 whole entry, looked up): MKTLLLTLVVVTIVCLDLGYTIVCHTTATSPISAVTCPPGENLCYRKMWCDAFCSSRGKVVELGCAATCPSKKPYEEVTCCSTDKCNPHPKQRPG
# [11] = target: Albumin (Bos taurus) (UniProt P02769); experiment: compounds binding labelled BSA control protein – biochemical, small-molecule microarray, Alexa647 label, 635/667 nm fluorescence, artefact control for SMM control protein annotation, profiling panel (AID 1118); details: BSA-A647 binding, fluorescence 635 nm, higher = more signal;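 further: score merges 667 nm emission intensity and signal-to-noise per printed compound spot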
# Albumin (Bos taurus), sequence (P02769 whole entry, looked up): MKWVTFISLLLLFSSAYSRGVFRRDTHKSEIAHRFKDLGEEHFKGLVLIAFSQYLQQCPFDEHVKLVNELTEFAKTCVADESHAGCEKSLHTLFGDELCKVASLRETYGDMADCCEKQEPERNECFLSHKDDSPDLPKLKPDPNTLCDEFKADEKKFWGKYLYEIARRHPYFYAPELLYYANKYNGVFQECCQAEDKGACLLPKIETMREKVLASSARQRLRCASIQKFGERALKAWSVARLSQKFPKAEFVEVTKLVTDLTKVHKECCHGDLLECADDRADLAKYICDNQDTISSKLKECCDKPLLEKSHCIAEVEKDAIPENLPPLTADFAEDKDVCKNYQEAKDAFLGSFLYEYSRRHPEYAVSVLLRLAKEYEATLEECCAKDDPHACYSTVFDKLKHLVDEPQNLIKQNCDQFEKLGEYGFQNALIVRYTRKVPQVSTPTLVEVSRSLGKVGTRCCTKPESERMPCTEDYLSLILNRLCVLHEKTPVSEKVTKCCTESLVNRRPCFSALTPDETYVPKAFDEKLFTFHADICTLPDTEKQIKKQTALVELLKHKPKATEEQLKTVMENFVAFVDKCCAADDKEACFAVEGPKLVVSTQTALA
# [12] = probe aXIP binding to arrayed compounds – biochemical, NeuroSMM set, 635/667 nm fluorescence, primary screen (AID 1119); details: small-molecule microarray, higher = more signal, called active from +8 up or from −8 down;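 further: probe is the protein aXip251-270 applied at 1 µg/mL to compound-printed slides; binding of probe to printed compounds measured as 667 nm fluorescence plus signal to noise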
# [13] = probe aNOTCH3 binding on compound microarray – biochemical, small-molecule microarray, 635/667 nm fluorescence, primary screen (AID 1120); details: higher = more signal;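 further: probe is a biotin-tagged antibody raised against NOTCH3 rather than NOTCH3 protein; score merges spot fluorescence near 667 nm with spot signal to noise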
# [14] = probe aNOTCH2 binding on compound microarray – biochemical, small-molecule microarray, 635/667 nm fluorescence, primary screen (AID 1121); details: higher = more signal;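 further: score merges feature fluorescence read at 667 nm with its signal to noise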
# [15] = target: Carbonic anhydrase 2 (Homo sapiens) (UniProt P00918); experiment: compounds binding carbonic anhydrase 2 – biochemical, small-molecule microarray, Alexa647-labelled CAII, profiling panel (AID 1122); details: CAII-A647 binding fluorescence, higher = more signal
# [16] = COS7 lysate on small-molecule microarray, probe aHis, 635 nm (AID 1123); details: COS7 cell lysate, fluorescence, higher = more signal;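 further: z-score combines 667nm fluorescence intensity with signal-to-noise per printed compound spot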
# [17] = probe aLAP1 signal on lysate-treated microarray – cell lysate, small-molecule microarray, COS7 lysate, primary screen (AID 1124); details: probe aLAP1, fluorescence, higher = more signal;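 further: lysate comes from COS7 cells expressing LAP1 and is applied at 0.3 µg/mL; score merges spot fluorescence near 667 nm with signal-to-noise over triplicate slides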
# [18] = tested on: Sam68 (KHDRBS1); experiment: compounds binding KHDRBS1 protein – biochemical, small-molecule microarray, 635 nm fluorescence, primary screen (AID 1125); details: higher = more signal;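 further: score merges 667 nm channel intensity with signal to noise over triplicate slides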
# [19] = tested on: Chordin-like protein 2 (CHRDL2); experiment: compounds binding chordin-like 2 – biochemical, small-molecule microarray, 635 nm fluorescence, primary screen (AID 1126); details: fluorescence 635 nm, higher = more signal;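 further: printed compound slides probed with Chrdl2 protein at 4 µg/mL for 1 h at 4 C; score merges 667 nm emission intensity with signal to noise over three replicate slides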
# [20] = target: Concanavalin-A (Canavalia ensiformis) (UniProt P02866); experiment: compounds binding concanavalin A lectin – biochemical, small-molecule microarray, Alexa647 label, 635 nm, artefact control for SMM control protein annotation, primary screen (AID 1127); details: ConA-A647 binding fluorescence, higher = more signal;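 further: z combines 667 nm emission intensity with signal-to-noise across three replicate slides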
# Concanavalin-A (Canavalia ensiformis), sequence (P02866 whole entry, looked up): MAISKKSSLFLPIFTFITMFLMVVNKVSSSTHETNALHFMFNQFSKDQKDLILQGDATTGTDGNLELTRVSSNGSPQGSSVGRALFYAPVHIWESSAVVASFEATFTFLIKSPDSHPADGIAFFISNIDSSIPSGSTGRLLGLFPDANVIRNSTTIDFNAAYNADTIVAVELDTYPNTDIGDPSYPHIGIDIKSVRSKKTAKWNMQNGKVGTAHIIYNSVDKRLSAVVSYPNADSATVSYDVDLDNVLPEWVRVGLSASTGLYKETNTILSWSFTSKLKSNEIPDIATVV
Compound,composite z-score [1],z-score [2],composite z-score [3],composite z-score [4],composite z-score [5],composite z-score [6],composite z-score [7],composite z-score [8],composite z-score [9],composite z-score [10],composite z-score [11],composite Z-score [12],composite z-score [13],composite z-score [14],composite z-score [15],composite z-score [16],composite z-score [17],composite z-score [18],composite z-score [19],composite z-score [20]
CCOC(=O)[C@H](Cc1ccccc1)NC(=O)CCC1CC(OC(=O)NCc2ccc3c(c2)OCO3)CC2(CCCC(COC(=O)NCCc3ccc(Cl)cc3)O2)O1 (stereo not given in full),1.14,0.615,0.619,0.534,-0.397,-0.124,0.0756,0.0308,-0.0764,0.337,0.581,0.264 (inactive),0.0591,-0.125,0.151,0.454,0.0158,1.3,0.43,0.814
CC(CCN1CCCCc2nc(C)c(C)cc21)=NOC[C@@H](O)[C@H]1O[C@@H]2OC(C)(C)O[C@@H]2[C@H]1O,-0.902,0.0388,1.39,-0.554,-1.3,-0.124,-0.0626,0.0254,-0.219,0.969,0.814,-0.379 (inactive),-0.0363,-0.166,-0.378,-0.461,-0.258,0.0948,1.16,-0.0142
COc1ccc(O[C@H]2C=C[C@@H](C#Cc3ccccc3)O[C@@H]2CO)cc1,0.342,-2.17,-0.0192,1.42,0.493,-0.124,0.0048,-0.0428,0.158,0.439,0.271,0.446 (inactive),-0.0932,0.113,0.314,0.962,0.0803,-0.006,0.176,0.869
CC(=O)OC[C@H]1O[C@H](CC=NOC[C@@H](O)[C@H]2O[C@@H]3OC(C)(C)O[C@@H]3[C@H]2O)C=C[C@@H]1OC(C)=O,0.836,-0.041,0.439,0.699,0.249,-0.0735,0.179,-0.189,0.51,1.32,0.846,0.0765 (inactive),0.116,-0.0934,0.298,0.548,0.79,0.883,0.0166,0.976
O=C1CCCC=C1C(O)COCc1ccccc1 (stereo not given),-1.61,-0.45,-0.0061,-0.0384,-1.3,0.026,-0.269,-0.172,0.381,0.032,0.411,0.16 (inactive),-0.154,-0.157,-0.213,0.428,0.08,-1.01,-0.137,0.999
CCN1C(=O)[C@H]2[C@H]3[C@H](O)[C@H](O)CC(=NOC[C@@H](O)COCc4ccco4)[C@H]3CC[C@H]2C1=O,0.296,-0.389,1.41,-2.21,-2.59,-0.216,-0.2,-0.878,-0.0551,-0.441,0.532,0.525 (inactive),-0.18,-0.16,0.093,-0.303,0.0965,0.971,1.5,-1.26
